Experimental data: PubChem BioAssay
Several values for one entry are separate records, joined by “and”; a condition that tells them apart may be missing. Identical values can stand only once. Unmarked numbers belong to inactive results. Where a call stands in place of a potency, no number is given. For part of these data: Potency and affinity values are given separately. Activity calls are given as the source filed them. Unless noted, how the calls were made is not given here.

What was measured:
[1] = antimalarial activity against Dd2 strain (AID 2302;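 active means growth inhibition above 50% at the single 2 µM test dose, taken to imply half-maximal potency below 2 µM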); settings: P. falciparum Dd2 in RBCs, LDH growth readout, 72 h; at 2 µM; hits give high values
[2] = human hepatoma cell viability loss – ATP luminescence, cytotoxicity control for P. falciparum antimalarial project, primary screen (AID 2303;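 active means inhibition above 50%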); settings: HepG2 viability, 24-48 h, at 10 µM, hits give high values
[3] = target: L-lactate dehydrogenase (Plasmodium falciparum (isolate CDC / Honduras)) (UniProt Q27743); assay: PfLDH activity inhibition – cell lysate, 3D7 strain, counter-screen for P. falciparum growth inhibition project (AID 2304); settings: P. falciparum 3D7 crude extract, LDH APAD/NBT absorbance; at 2 µM; hits give high values
Sequence of L-lactate dehydrogenase (Plasmodium falciparum (isolate CDC / Honduras)) (Q27743 whole entry, looked up): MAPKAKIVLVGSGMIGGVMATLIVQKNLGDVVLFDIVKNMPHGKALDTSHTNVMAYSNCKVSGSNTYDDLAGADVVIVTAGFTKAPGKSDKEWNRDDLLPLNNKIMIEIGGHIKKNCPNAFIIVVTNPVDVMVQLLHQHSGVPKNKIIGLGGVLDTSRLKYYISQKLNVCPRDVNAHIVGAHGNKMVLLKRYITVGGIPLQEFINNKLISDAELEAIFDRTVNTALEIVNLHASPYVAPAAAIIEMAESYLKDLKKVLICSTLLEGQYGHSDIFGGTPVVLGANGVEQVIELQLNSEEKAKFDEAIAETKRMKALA

[4] = inhibition of 3D7 malaria parasite growth – strain 3D7 (AID 2306); settings: P. falciparum 3D7 erythrocytic growth, LDH absorbance, 72 h; at 2 µM; hits give high values
[5] = target: Calcium-dependent protein kinase 1 (Plasmodium falciparum (isolate 3D7)) (UniProt P62344); assay: PfCDPK1 kinase inhibitors, biochemical, TCAMS library (AID 1159585; cut-off not given, nearly all actives have IC50 up to about 0.98 µM;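 further: inhibitors leave more ATP so luminescence rises with inhibition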); settings: recombinant PfCDPK1, Kinase-Glo ATP depletion luminescence
Sequence of Calcium-dependent protein kinase 1 (Plasmodium falciparum (isolate 3D7)) (P62344 whole entry, looked up): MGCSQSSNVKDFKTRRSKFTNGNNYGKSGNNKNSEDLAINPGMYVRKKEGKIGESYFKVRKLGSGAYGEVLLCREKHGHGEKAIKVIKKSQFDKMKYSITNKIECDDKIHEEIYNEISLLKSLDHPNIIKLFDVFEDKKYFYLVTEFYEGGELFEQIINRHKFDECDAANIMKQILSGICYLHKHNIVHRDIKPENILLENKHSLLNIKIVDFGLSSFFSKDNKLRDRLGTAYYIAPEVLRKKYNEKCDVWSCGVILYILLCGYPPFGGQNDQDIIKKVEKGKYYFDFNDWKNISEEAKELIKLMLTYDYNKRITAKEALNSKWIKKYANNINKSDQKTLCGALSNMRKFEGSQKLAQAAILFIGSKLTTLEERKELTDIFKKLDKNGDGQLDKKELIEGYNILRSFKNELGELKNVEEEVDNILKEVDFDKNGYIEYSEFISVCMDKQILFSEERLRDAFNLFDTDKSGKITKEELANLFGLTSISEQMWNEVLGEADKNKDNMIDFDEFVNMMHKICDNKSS

[6] = target: Plasmodium falciparum protein kinase 6 (PK6, PF3D7_1337100) (UniProt Q8IDW1); assay: PfPK6 kinase inhibitors, biochemical, TCAMS library (AID 1159586); settings: recombinant PfPK6, Kinase-Glo ATP depletion luminescence
Sequence of Plasmodium falciparum protein kinase 6 (PK6, PF3D7_1337100) (Q8IDW1 1-305): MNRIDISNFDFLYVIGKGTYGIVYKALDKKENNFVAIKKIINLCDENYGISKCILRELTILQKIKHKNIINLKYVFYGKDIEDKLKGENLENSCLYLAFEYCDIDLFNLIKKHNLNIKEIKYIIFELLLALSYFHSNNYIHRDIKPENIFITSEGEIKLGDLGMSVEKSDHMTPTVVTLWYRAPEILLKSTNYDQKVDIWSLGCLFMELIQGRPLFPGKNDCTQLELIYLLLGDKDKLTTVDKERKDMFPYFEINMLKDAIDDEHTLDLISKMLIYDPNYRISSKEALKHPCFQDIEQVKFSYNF

[7] = target: Protein kinase 7 (PK7), Plasmodium falciparum 3D7 (PF3D7_0213400) (UniProt Q7YTF7); assay: inhibition of Plasmodium PK7 catalytic activity – biochemical, TCAMS antimalarial set, Kinase-Glo luminescence (AID 1159587); settings: recombinant PfPK7, Kinase-Glo ATP depletion luminescence
Sequence of Protein kinase 7 (PK7), Plasmodium falciparum 3D7 (PF3D7_0213400) (Q7YTF7 1-343): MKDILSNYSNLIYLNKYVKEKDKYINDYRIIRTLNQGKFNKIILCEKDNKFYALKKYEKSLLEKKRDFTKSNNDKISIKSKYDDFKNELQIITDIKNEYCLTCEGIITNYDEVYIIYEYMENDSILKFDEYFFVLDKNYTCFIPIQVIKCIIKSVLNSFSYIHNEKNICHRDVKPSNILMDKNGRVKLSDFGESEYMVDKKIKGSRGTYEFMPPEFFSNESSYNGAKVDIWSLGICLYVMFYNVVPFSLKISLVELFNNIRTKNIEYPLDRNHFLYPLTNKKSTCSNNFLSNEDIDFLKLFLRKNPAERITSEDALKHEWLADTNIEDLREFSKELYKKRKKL

[8] = target: Calcium-dependent protein kinase 4 (Plasmodium falciparum (isolate 3D7)) (UniProt Q8IBS5); assay: PfCDPK4 kinase inhibitors, biochemical, TCAMS library (AID 1159588; cut-off not given, nearly all actives have IC50 up to about 0.91 µM); settings: recombinant PfCDPK4, Kinase-Glo ATP depletion luminescence
Sequence of Calcium-dependent protein kinase 4 (Plasmodium falciparum (isolate 3D7)) (Q8IBS5 whole entry, looked up): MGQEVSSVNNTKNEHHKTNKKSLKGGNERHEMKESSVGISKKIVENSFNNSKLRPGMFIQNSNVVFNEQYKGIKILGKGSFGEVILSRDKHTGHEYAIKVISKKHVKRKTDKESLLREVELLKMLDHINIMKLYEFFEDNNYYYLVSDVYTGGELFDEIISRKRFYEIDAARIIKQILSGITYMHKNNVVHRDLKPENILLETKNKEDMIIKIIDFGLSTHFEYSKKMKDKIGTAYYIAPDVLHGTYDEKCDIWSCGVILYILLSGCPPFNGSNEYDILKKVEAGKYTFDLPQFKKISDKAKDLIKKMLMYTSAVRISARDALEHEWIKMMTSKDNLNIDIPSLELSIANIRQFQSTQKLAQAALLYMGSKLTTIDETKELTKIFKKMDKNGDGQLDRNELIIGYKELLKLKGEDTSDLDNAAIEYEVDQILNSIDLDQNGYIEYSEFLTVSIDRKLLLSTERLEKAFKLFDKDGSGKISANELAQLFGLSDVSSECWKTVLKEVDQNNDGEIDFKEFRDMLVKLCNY

SMILES	growth inhibition [1]	inhibition [2]	inhibition [3]	growth inhibition [4]	outcome [5]	outcome [6]	outcome [7]	outcome [8]
CC(Cc1ccc(OCCCCOc2ccccc2)cc1)NCCC1CCCN1C (stereo not drawn)	98% (active)	100% (active)	3%	99% (active)	inactive	inactive	inactive	inactive
O=C(COc1ccc(Cl)cc1)N1CCC(CN2CCC(c3c[nH]c4ccccc34)CC2)CC1	13%	48%	1%	89% (active)	inactive	inactive	inactive	inactive
CC(Cc1ccc(OCCCCOc2ccccc2)cc1)NCCCn1ccnc1 (stereo not drawn)	101% (active)	100% (active)	0%	101% (active)	inactive	inactive	inactive	inactive
CN(C)c1cccc(NC(=O)N[C@H]2N=C(c3ccccc3)c3ccccc3N(CC(=O)N3CCCC3)C2=O)c1	98% (active)	-5%	-4%	98% (active)	inactive	inactive	inactive	inactive
CC(=O)C1(c2ccccc2)CCN(CCC2(c3ccc(Cl)c(Cl)c3)CN(C(=O)C3CCCCC3)CCO2)CC1 (stereo not drawn)	99% (active)	3%	-2%	100% (active)	inactive	inactive	inactive	inactive
Cc1cccc2c(C3CCN(CC4CCC(NC(=O)/C=C/c5ccc(Cl)c(Cl)c5)CC4)CC3)c[nH]c12 (stereo not drawn)	49%	97% (active)	-4%	92% (active)	inactive	inactive	inactive	inactive
CCCCCCC(C)c1cc(O)c2c(c1)OC(C)(C)c1ccncc1-2 (stereo not drawn)	61% (active)	-3%	-4%	100% (active)	inactive	inactive	inactive	inactive
CCCCCCCc1cc(O)c2c(c1)OC(C)(C)c1ccncc1-2	52% (active)	-7%	0%	95% (active)	inactive	inactive	inactive	inactive
O=C(NC1CCC(CN2CCC(c3c[nH]c4ccccc34)CC2)CC1)c1cc(-c2ccccc2Cl)oc1C(F)(F)F (stereo not drawn)	7%	24%	4%	99% (active)	inactive	inactive	inactive	inactive
O=C(CCc1ccco1)NC1CCN(CC2(c3ccc(Cl)cc3)CCC2)CC1	67% (active)	-12%	-2%	99% (active)	inactive	inactive	inactive	inactive
CNC(=O)c1ccc2[nH]cc(C3CCN(CC4CCC(NC(=O)/C=C/c5ccc(Cl)c(Cl)c5)CC4)CC3)c2c1 (stereo not drawn)	90% (active)	-1%	-7%	100% (active)	inactive	inactive	inactive	inactive
O=C(NC1CCC(CN2CCC(c3c[nH]c4ccccc34)CC2)CC1)c1cnn(-c2ccccc2)c1-c1ccccc1Cl (stereo not drawn)	11%	66% (active)	-6%	95% (active)	inactive	inactive	inactive	inactive
C1=C(c2c[nH]c3ccccc23)CCN(Cc2ccccc2)C1	80% (active)	22%	-1%	91% (active)	inactive	inactive	inactive	inactive
O=C(/C=C/c1cccs1)NC1CCC(CN2CCC(c3c[nH]c4ccccc34)CC2)CC1 (stereo not drawn)	29%	33%	-1%	82% (active)	inactive	inactive	inactive	inactive
CC(=O)N(Cc1ccccc1-c1ccc(CNCCc2ccccc2)cc1)C1CCN(Cc2ccccc2)CC1	85% (active)	24%	3%	101% (active)	inactive	inactive	inactive	inactive
COc1ccc(CCNCc2ccc3nc(N)cc(C)c3c2)cc1	86% (active)	23%	-5%	100% (active)	inactive	inactive	inactive	inactive
CC(=O)C1(c2ccccc2)CCN(CCC2(c3ccc(Cl)c(Cl)c3)CN(C(=O)Nc3cc(F)cc(F)c3)CCO2)CC1 (stereo not drawn)	20%	2%	-1%	86% (active)	inactive	inactive	inactive	inactive
CN(C)c1cccc(CCNCCc2c[nH]c3ccc(Cl)cc23)c1	75% (active)	19%	-6%	94% (active)	inactive	inactive	inactive	inactive
CC[C@H]1CN2CC[C@H]1C[C@H]2[C@H](O)c1cc(-c2ccc3ccccc3c2)nc2ccc(OC)cc12	99% (active)	49%	-3%	99% (active)	inactive	inactive	inactive	inactive
Cc1ccc(C)c(C=CC(=O)NC2CCC(CN3CCC(c4c[nH]c5ccccc45)CC3)CC2)c1 (stereo not drawn)	55% (active) and 80% (active)	38% and 46%	3% and 5%	101% (active) and 102% (active)	inactive	inactive	inactive	inactive
COC(=O)c1ccc(CC(C)NCC(O)c2cccc(Br)c2)cc1 (stereo not drawn)	88% (active)	-6%	-2%	99% (active)	inactive	inactive	inactive	inactive
